According to ChEMBL document CHEMBL4513216, “Probing the Open Global Health Chemical Diversity Library for Multistage-Active Starting Points for Next-Generation Antimalarials” (ACS Infect Dis, 2020):
The campaign covered roughly 65,000 compounds. About 2,100 (3.2%) showed an effect of 50% or more. The median lay at about -52%. What follows is part of a selection rich in strong results, with near analogues and random picks from the rest.

system: Plasmodium falciparum; assay: Screen against P. falciparum Asexual Blood Stage (ABS), at 5uM; type: functional, Dd2; conditions: tested at 5 uM

Structure (SMILES) | INHIBITION [%]
Cc1cc(Cc2ccccc2F)cc(C2CCCNC2)n1 (centres undefined) | 64.8
N#CC1(NC(=O)c2ccc(F)c(Br)c2)CCSC1 (centres undefined) | -155
Cn1cnnc1C1CCN(C(=O)c2cc3c(s2)CCCC3)CC1 | -21.6
CC(C)c1noc(CN(Cc2ccccc2)C2CC2)n1 | -119
COCCN(C)C(=O)Nc1ccc2c(ccn2CCOC)c1 | -178
Cc1ccc(C)n1C(C)C(=O)N1CCCN(Cc2cscn2)CC1 (centres undefined) | -16.5
CC(C)NC(=O)Nc1ccc(CNCc2ccc(OC(F)F)cc2)cc1 | -97.1
CN(C)c1ncc(I)c(C2CCCCN2C)n1 (centres undefined) | 57.8
Cc1noc(C(C)C)c1C(=O)NCCCN1CCCCCC1=O | -62.4
CCn1cnnc1CNC(=O)NC(C)c1ccccn1 (centres undefined) | -68.5
COCc1ccccc1NCc1csc(NC(C)=O)n1 | -51.9
N#Cc1cc(F)ccc1CN1CCCC1Cn1cccn1 (centres undefined) | -48.4
Cc1nc(O)c2nnn(C[C@H]3CCCN3C(=O)c3ccccc3C)c2n1 | -51
Cn1cc(-c2cnc3n2CCC32CCN(S(=O)(=O)C3CC3)CC2)cn1 | -61.5
c1ccc(C2CCCN(c3ncnc4c3CCNC4)CC2)cc1 (centres undefined) | 61.2
Cc1cc(C(=O)NC2CCc3c(ccc(=O)n3CCN(C)C)C2)no1 (centres undefined) | -24
O=C(c1cccnc1)N1CCCC1c1cc[nH]n1 (centres undefined) | -66.5
c1ccc(CN2CC[C@@H]3O[C@@H](COCCN4CCCC4)CC[C@@H]32)nc1 | -36
COC[C@@]12CCO[C@@H]1CCN(Cc1ccccc1OC)C2 | 29.7
CC(=O)c1cc(CN2CCCC2c2nc3ccc(C)cc3[nH]2)cs1 (centres undefined) | 50.3
c1ccc(CCN2CCCC(Cn3ccnc3)C2)cc1 (centres undefined) | 64.5
Cc1cccc(CN2C(=O)CC[C@@H]3[C@H]2CCN3Cc2ccc(F)cc2)n1 | -111

Structure (SMILES) | INHIBITION [%]
COCCN1C[C@@H]2[C@@H](OC)CCN(Cc3ccco3)[C@@H]2C1 | -1.85
CCOCCNc1nc(-c2ccncc2)nc2c1CCNCC2 | -46.1
COc1cc(F)c(NCc2nc3ccccc3n2C)cc1OC | -381
CN(Cc1cccnc1)C1CCCN(Cc2noc(C3CC3)n2)C1 (centres undefined) | 52.6
COc1ccc(CNCCc2ccn(-c3ccccc3)n2)cc1O | 67.1
N#Cc1ccc(CN2CCCC3(Cc4ccccc4CNC3=O)C2)cc1 (centres undefined) | 10.7
CC(C)NC(=O)[C@H]1C[C@H]2OCC[C@H]2N(Cc2ccc3ccccc3n2)C1 | 3.39
Cn1cc(CN2CCCC23CCN(c2nc4ccccc4s2)CC3)cn1 | 51.7
CS(=O)(=O)NCC1CCCCN1Cc1cccc(C#N)c1 (centres undefined) | -92.3
Cc1noc(C(C)C)c1C(=O)NCCCN1CCCC1 | -39.2
Cc1nn(C)c(C)c1C(=O)NC(C)CC(=O)c1cccs1 (centres undefined) | -35.4
CCn1ccnc1CN1CCN(CC(=O)NC(=O)NC2CC2)CC1 | -97.3
COc1c(CNC2CCc3cc(Cl)ccc32)c(C)nn1C (centres undefined) | 21.4
CS(=O)(=O)N1Cc2ccccc2CC2(CCN(Cc3ccccc3)C2)C1 (centres undefined) | 9.04
CN(Cc1ccccc1F)C(C(N)=O)c1ccccc1 (centres undefined) | -90
CCc1[nH]c2c(CNC(=O)[C@@H]3CCCN3C)cc(C)cc2c1C | 60.4
CC(=O)N1CCC(c2ccnc(Nc3cncnc3)n2)CC1 | -18.6
Cc1c(C(C)NC(=O)N2CCN(C3CCCC3)CC2)cnn1C (centres undefined) | -70.2
COc1cc(CNCc2ccc(NC(=O)NC(C)C)cc2)cc(OC)c1 | -65.3
Cn1ccnc1CN1C[C@@H](CN2CCC(CO)CC2)[C@@H](CO)C1 | -1.49
C[C@@H](CO)NC(=O)c1ccc2nc(NS(C)(=O)=O)sc2c1 | -104
Cc1nc(-n2nc(-c3cccs3)cc2N)[nH]c(=O)c1C | -26.1

Structure (SMILES) | INHIBITION [%]
CCc1ccc(CN2CCC3(CC2)C(=O)N(C)CCN3CC2CC2)cc1 | 68.9
O=C(c1csc(-c2ccc(C(F)(F)F)cc2)n1)N1CCCNCC1 | -4.67
O=S1(=O)CCC(CNc2cc(-c3ccccc3)nc3ccnn23)C1 (centres undefined) | -47.3
Cc1ccc2c(ccn2CCC(=O)NC[C@@H]2CCCN3CCCC[C@H]23)c1 | 52
OCC1CCCCN1CCn1ccnc1-c1nc2ccccc2[nH]1 (centres undefined) | 13.2
c1cc(-c2cn3nccc3nc2C2CCCCC2)nc(N2CCCC2)n1 | 3.54
CS(=O)(=O)CCC(=O)Nc1nccn1Cc1ccccc1Cl | -70.9
c1ccc(Oc2ccc(CNCC3CNc4ccnn4C3)cn2)cc1 (centres undefined) | -12.8
COc1ccccc1C1(CNc2ccc(C(=O)N(C)C)cn2)CC1 | -70.8
CC(C)n1nc(CN2CCOCC2)c2c1CN(C(=O)c1ccno1)C2 | -44.4
O=C1NCc2ccccc2CC12CCCN(CCCc1ccccc1)C2 (centres undefined) | 39.2
O=C(Cc1c[nH]c2ccccc12)N1CCC(Nc2cccnn2)CC1 | -48
CN(Cc1ccc(-n2cccn2)cc1)c1cc(N)nc(N)n1 | 41.7
CN(C)Cc1cn(CC2CCCN(c3nccc4occc34)C2)nn1 (centres undefined) | 60.5
Cc1nc(NC2CCCCC2)cc(C2CCCNC2)n1 (centres undefined) | -0.566
Fc1ccc(N2CCCN(c3ccc(Cn4ccnc4)cn3)CC2)cc1 | 60.2
N#Cc1cccnc1OC1CCN(S(=O)(=O)c2c(F)cccc2F)CC1 | -88.3
Cc1cccc(-c2noc(Cn3nc(C(N)=O)ccc3=O)n2)c1 | -165
CCc1ccc(S(=O)(=O)N2Cc3c(CN(C)C)nn(C)c3C2)cc1 | 63.9
Cc1nc(Nc2cnccn2)cc(C2CN(C(C)C)C2)n1 | -131
COC(=O)CNCC1(O)CCCN(Cc2cccc(F)c2F)C1=O (centres undefined) | -51
Cc1cc(C)cc(N2CCN(C(=O)CCN3C[C@H]4CC[C@@H]3C4)CC2=O)c1 | 62.1

Structure (SMILES) | INHIBITION [%]
Cc1nnc(N2CC[C@H](OCC3CC3)[C@@H](Cc3ccccc3)C2)s1 | -3.27
O=C(Cn1nc(-c2ccc(F)cc2)oc1=O)NCc1ccncc1 | -63.3
COCCn1c(-c2cccc(OC)c2)cnc1NC(=O)NCCC(C)C | -63.4
Cc1cc(C)cc(CNC(C)c2c(C)nn(C)c2C)c1 (centres undefined) | 49.4
c1cnc(NCc2noc3c2CN(CCN2CCCC2)CC3)nc1 | -63.3
Cc1nc(CN2CCN(CCCc3nc4ccccc4o3)CC2)no1 | -77.4
O=S(=O)(NCC1(O)CCOc2ccccc21)c1ccc(Br)s1 (centres undefined) | 59.2
Clc1cc(NCc2ccncc2)nc2[nH]ccc12 | 64.9
Cc1cccc(CN2C(=O)CCC23CCN(Cc2ccoc2)CC3)n1 | -81
CN(Cc1ccccc1-n1cccn1)c1nc(N)nc2c1CCNCC2 | -13.4
CCc1nc(NCCCn2cccn2)c2c(n1)c(C)nn2CC | -75.8
COc1ccccc1NC(=O)CC(C)NCc1scnc1C (centres undefined) | -27.4
CC(=O)NCc1nn(C)c2c1CN(Cc1ccsc1)C2 | -24.6
Cc1cccc(CNC2CCCc3c2cnn3Cc2ccccc2)c1 (centres undefined) | 65.9
CCCc1nc(N2CCCN(c3ncccn3)CC2)c2cnn(C)c2n1 | -2.15
Cn1cc(CNC(=O)C2CCCN(Cc3cccc(F)c3)C2)cn1 (centres undefined) | -59.1
COc1cccc(CNC2CCCOc3cc(C)ccc32)n1 (centres undefined) | 68.4
Cc1ccc(C(C(=O)NCCN2CCC(CO)CC2)N(C)C)cc1 (centres undefined) | -9.75
CCN(C(=O)C1=NN(c2ccccc2)C(=O)CN1)c1ccccc1 | -66.6
COCCN1CCC(c2nc3ccc(NC4CCC4)cn3n2)CC1 | -2.13
Cc1cc(N2CCCC(N(C)C)C2)n2nccc2n1 (centres undefined) | -65.1
CCOc1ccc(C(=O)Nc2c(C)nc3ccc(Cl)cn3c2=O)cc1 | -87.3

Structure (SMILES) | INHIBITION [%]
Cc1cc(C)n(CC(C)NCCn2nc(C)c(Cl)c2C)n1 (centres undefined) | -48.1
CNC(=O)NC(=O)CN1CCC(c2cccc(F)c2)C1 (centres undefined) | -92.5
CCc1c(C)nc2cc(C3CCN(Cc4cccc(F)c4)C3)nn2c1O (centres undefined) | 5.05
Cc1ccc(S(=O)(=O)N2CCN(C)c3ccncc32)cc1F | 61.6
CCOCC(O)CN1CCN(C(=O)c2ccc(OC)cc2)CC1 (centres undefined) | -24.3
CCc1cc(N2CCC3(CCCNC3=O)C2)nc(N2CCOCC2)n1 (centres undefined) | -56.1
Cn1cc(CNCCc2nccs2)c(-c2cccnc2)n1 | 1.56
COCC1(C(=O)N[C@H]2CN(c3nnc(C)s3)C[C@@H]2C2CC2)CCC1 | -176
CC(NC(=O)N1CCN(c2ncccn2)CC1)c1ccc(C#N)cc1 (centres undefined) | 19.1
Clc1ccc(CN2CCC(C3CCN(Cc4cccnc4)CC3)C2)cc1 (centres undefined) | 64.4
CCN(C)C[C@@H]1CN(S(=O)(=O)c2ccc(C#N)cc2)C[C@@H]1CO | 15.5
CC(C)NCC1(COc2ccccc2)C[C@@H](O)[C@@H](O)C1 (some centres undefined) | 60.4
COc1ccc2c(ccn2CC(=O)NC[C@@H]2CCCN3CCCC[C@H]23)c1 | -57.3
COc1ccc(N2CCN(CC(O)c3cc(C)ccc3C)CC2)cc1 (centres undefined) | 31.4
N#CCCCS(=O)(=O)NC1(c2cccc(Br)c2)CC1 | -148
CCn1cncc1CNC(=O)c1ccc(C2CCCN2C(=O)COC)s1 (centres undefined) | -32.8
CC(=O)c1cc(CN2C[C@@H]3CC[C@H]2CN(S(=O)(=O)N(C)C)C3)cs1 | -60.2
CCCNC(=O)C1CCCN(c2ccc3nncn3n2)C1 (centres undefined) | -47.2
Cc1ccc(CN(CCN(C)C)Cc2ncc[nH]2)s1 | -73.3
O=C(Nc1nccs1)NC1CCN(Cc2ccccn2)CC1 | 63.7
COc1ncc(CN2C[C@@H]3C[C@@H](O)CN3C[C@@H]2Cc2ccccc2)cn1 | -117
